Hit rate of the full screen: of about 360,000 compounds, about 3,700 (1%) were called active. Not shown: some 2% with an inconclusive outcome.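 The calls were made as follows: active = normalized GFP-positive differentiation at or above the plate's own cutoff, the solvent-only control mean plus 3 SD; inconclusive = no clear call, values can overlap the other calls; inactive = the rest.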 Many of the other results were omitted from the sample, so actives are more common in it than they were.
Assay: HoxA9-arrested leukemia cell differentiation promoters – flow cytometry, MLPCN library, primary screen (AID 624256);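 as to GFP+ MAC1+ double positive: cells exposed to compound for four days before flow analysis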;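 as to normalized GFP-positive differentiation: cells exposed to compound for four days before flow analysis; 0% = DMSO wells and 100% = fulvestrant positive control at 5 µM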
Details: ER-HoxA9 myeloid progenitors, lysozyme-GFP differentiation, at 10 µM; GFP+ MAC1+ double positive: measured here: differentiation confirmed by MAC1 staining, stronger effect = higher value; normalized GFP-positive differentiation: stronger effect = higher value

**Q.** Which results are given for `O=C(NC1C2CC3CC(C2)CC1C3)c1ccc(N2CCNCC2)c([N+](=O)[O-])c1` (centres undefined)?
**A.** GFP+ MAC1+ double positive: 0.8%; normalized GFP-positive differentiation: 16.7% (active)

**Q.** For `N#CCC(=O)NC(=O)NCC1CC1`, which GFP+ MAC1+ double positive is on record?
**A.** 1.2%

**Q.** And the outcome?
**A.** inactive

**Q.** With `CCN1C[C@@H]2[C@@H]3C(=O)N(Cc4ccccc4)C(=O)[C@@H]3[C@](C)(C1=O)N2C(=O)c1ccc(C(C)(C)C)cc1` as the compound, how does the GFP+ MAC1+ double positive read?
**A.** 1.2%

**Q.** What about the outcome of the same compound?
**A.** inactive

**Q.** What does the source list for `Cc1ccc(NC(=O)C(C)OC(=O)Cc2c[nH]c3ccccc23)cc1S(=O)(=O)N1CCOCC1` (centres undefined)?
**A.** GFP+ MAC1+ double positive: 1%; normalized GFP-positive differentiation: 9.47% (active)

**Q.** For `N#Cc1c(C(F)(F)F)cc(-c2ccccc2)nc1SCC(=O)N1CCOCC1`, which GFP+ MAC1+ double positive is on record?
**A.** 1.4%

**Q.** What about the outcome of the same compound?
**A.** inactive

**Q.** Which results are given for `COc1cccc(NC(=O)[C@H](Cc2c[nH]c3ccccc23)NC(=O)[C@@H]2Cc3ccccc3CN2)c1`?
**A.** GFP+ MAC1+ double positive: 5.1%; normalized GFP-positive differentiation: 8.43% (active)

**Q.** Which results are given for `Cc1ccc(Nc2nnc(SC(C)C(=O)NC3CC3)s2)cc1` (centres undefined)?
**A.** GFP+ MAC1+ double positive: 0.7%; outcome: inactive

**Q.** For `O=S(=O)(Nc1cc(Cl)ccc1N1CCOCC1)c1ccccc1Cl`, which GFP+ MAC1+ double positive is on record?
**A.** 0.3%

**Q.** What about the outcome of the same compound?
**A.** inactive

**Q.** Which GFP+ MAC1+ double positive does the source give for `CCc1ccc(CN(C)C(=O)CCc2nnc(-c3ccc(-c4ccccc4)cc3)o2)nc1` here?
**A.** 0.1%

**Q.** What about the outcome of the same compound?
**A.** inactive

**Q.** With `CC(=O)Nc1cccc(OCC(=O)/C=C2\N(C)c3ccccc3C2(C)C)c1` as the compound, how does the GFP+ MAC1+ double positive read?
**A.** 0.5%

**Q.** What about the normalized GFP-positive differentiation of the same compound?
**A.** 24.3% (active)

**Q.** With `CC1CCCN(C(=O)Cn2c(=O)oc3cc(S(=O)(=O)N4CCCCC4C)ccc32)C1` (centres undefined) as the compound, how does the GFP+ MAC1+ double positive read?
**A.** 2.1%

**Q.** And the outcome?
**A.** inactive

**Q.** For `CCc1nc2ccc(C(=O)NCc3ccc(OC)cc3)cn2c1N(CC)Cc1cccc(Br)c1`, which GFP+ MAC1+ double positive is on record?
**A.** 1.1%

**Q.** And the outcome?
**A.** inactive

**Q.** Which results are given for `Cc1cccc(C)c1NC(=O)C(c1cccc(F)c1)N1CCN(C)CC1` (centres undefined)?
**A.** GFP+ MAC1+ double positive: 2.3%; outcome: inactive

**Q.** For `O=C(Nc1ccccc1C(=O)N1CCCCCC1)c1ccccc1Cl`, which GFP+ MAC1+ double positive is on record?
**A.** 0.1%

**Q.** And the outcome?
**A.** inactive

**Q.** With `Cc1nc2c(OCc3ccc(Cl)cc3)cccn2c1N(C)Cc1cccs1` as the compound, how does the GFP+ MAC1+ double positive read?
**A.** 0.4%

**Q.** What about the outcome of the same compound?
**A.** inactive

**Q.** Which GFP+ MAC1+ double positive does the source give for `CS(=O)(=O)N1CCN(c2ccc(C(=O)NC3C4CC5CC(C4)CC3C5)cc2[N+](=O)[O-])CC1` (centres undefined) here?
**A.** 1%

**Q.** And the outcome?
**A.** inactive

**Q.** Which GFP+ MAC1+ double positive does the source give for `COc1ccc(CN(Cc2ccc(OC)cc2)C(=O)c2cccs2)cc1` here?
**A.** 0.3%

**Q.** What about the outcome of the same compound?
**A.** inactive

**Q.** With `CCC(=O)N1Cc2cc(C(=O)NCc3cccc(F)c3)nc(-c3cccc(C4=CCCC4)c3)c2[C@H]1CCO` as the compound, how does the GFP+ MAC1+ double positive read?
**A.** 0.5%

**Q.** What about the outcome of the same compound?
**A.** inactive

**Q.** Which results are given for `CCN(CC)CCN(C)C(c1ccnc2ccccc12)c1nnnn1-c1ccc2c(c1)OCCO2` (centres undefined)?
**A.** GFP+ MAC1+ double positive: 2.1%; outcome: inactive

**Q.** With `COc1cc(OC)cc(-c2nc3ccccc3c(=O)n2NC(=O)c2cccnc2Cl)c1` as the compound, how does the GFP+ MAC1+ double positive read?
**A.** 0.9%

**Q.** What about the outcome of the same compound?
**A.** inactive

**Q.** What does the source list for `CCOC(=O)CC(=O)CSc1nc(-c2ccccc2)cc(-c2ccc(Cl)cc2)c1C#N`?
**A.** GFP+ MAC1+ double positive: 26.9%; normalized GFP-positive differentiation: 14.9% (active)

**Q.** Which results are given for `CCOC(=O)[C@]12CCCC=C1N(Cc1ccc(Cl)cc1Cl)C(=O)[C@H](CC(=O)N1CCCCC1)C2`?
**A.** GFP+ MAC1+ double positive: 0.5%; outcome: inactive

**Q.** For `CCCCCCCNC(=O)C1(CC2CC(c3cccc(Br)c3)=NO2)CCN(C(=O)c2cc(OCC)c(OCC)c(OCC)c2)CC1` (centres undefined), which GFP+ MAC1+ double positive is on record?
**A.** 7.1%

**Q.** What about the normalized GFP-positive differentiation of the same compound?
**A.** 26.1% (active)

**Q.** With `CCCCCn1nnnc1-c1nc2cc3ccccc3cc2[nH]c1=O` as the compound, how does the GFP+ MAC1+ double positive read?
**A.** 1.8%

**Q.** And the outcome?
**A.** inactive

**Q.** What does the source list for `O=C(NCc1cccnc1)c1cc(C2CCCCN2C(=O)CCc2ccccc2)on1` (centres undefined)?
**A.** GFP+ MAC1+ double positive: 0.7%; outcome: inactive

**Q.** What does the source list for `COc1ccc(CC(N)c2csc(NC(=O)Cc3ccccc3)n2)cc1` (centres undefined)?
**A.** GFP+ MAC1+ double positive: 0.8%; outcome: inactive

**Q.** For `O=S1(=O)CC(N2CCN(CCO)CC2)CN1C1CCCC1` (centres undefined), which GFP+ MAC1+ double positive is on record?
**A.** 1%

**Q.** And the outcome?
**A.** inactive

**Q.** With `N#Cc1ccc(C(C(=O)NCc2ccccc2)n2c(=O)c(-c3ccco3)nc3ccccc32)cc1` (centres undefined) as the compound, how does the GFP+ MAC1+ double positive read?
**A.** 2.4%

**Q.** What about the outcome of the same compound?
**A.** inactive

**Q.** Which GFP+ MAC1+ double positive does the source give for `Cc1ccccc1-c1nc(NC(C)C)nc2cc(-c3ccccc3)sc12` here?
**A.** 0.6%

**Q.** And the outcome?
**A.** inactive

**Q.** For `O=C(CN1CCN(C(=O)c2ccco2)CC1)Nc1ccc(Cl)c(C(F)(F)F)c1`, which GFP+ MAC1+ double positive is on record?
**A.** 0.9%

**Q.** What about the outcome of the same compound?
**A.** inactive

**Q.** Which results are given for `COc1ccc(C(O)C(O)(C(=O)OC(C)C)c2ccc(C)cc2)cc1` (centres undefined)?
**A.** GFP+ MAC1+ double positive: 2.5%; outcome: inactive

**Q.** Which results are given for `CN(C)C(=O)c1cccc(-c2cnc3c(NC=O)cc(-c4ccc(F)cc4)cn23)c1`?
**A.** GFP+ MAC1+ double positive: 1.2%; outcome: inactive

**Q.** With `O=C(Nc1cccc(C(F)(F)F)c1)c1ccc(N2CCNCC2)c([N+](=O)[O-])c1` as the compound, how does the GFP+ MAC1+ double positive read?
**A.** 0.4%

**Q.** What about the outcome of the same compound?
**A.** inactive

**Q.** What does the source list for `COC(=O)[C@]12CCCCC=C1N(Cc1ccc3c(c1)OCO3)C(=O)[C@H](CC(=O)N1CCOCC1)C2`?
**A.** GFP+ MAC1+ double positive: 1.1%; outcome: inactive

**Q.** Which results are given for `COc1ccc(NCCc2ccccn2)cc1`?
**A.** GFP+ MAC1+ double positive: 0.7%; outcome: inactive

**Q.** Which results are given for `CCN(CC)C(=O)C1CCCN(Cc2cccc(Cl)c2)C1` (centres undefined)?
**A.** GFP+ MAC1+ double positive: 1%; outcome: inactive

**Q.** What does the source list for `O=C1C=CN2CCCC2CC1` (centres undefined)?
**A.** GFP+ MAC1+ double positive: 1.2%; normalized GFP-positive differentiation: 7.96% (active)

**Q.** With `COc1ccc(OC)c(CN2C(=O)CCC2(C)c2nnnn2Cc2ccccc2)c1` (centres undefined) as the compound, how does the GFP+ MAC1+ double positive read?
**A.** 0.7%

**Q.** What about the outcome of the same compound?
**A.** inactive

**Q.** What does the source list for `Nc1nc(Nc2ccccc2F)nc(NC2CCCCC2)c1[N+](=O)[O-]`?
**A.** GFP+ MAC1+ double positive: 5.3%; normalized GFP-positive differentiation: 25.3% (active)

**Q.** Which results are given for `Cn1cc(C2OC(=O)c3ccccc32)c2ccccc21` (centres undefined)?
**A.** GFP+ MAC1+ double positive: 1.6%; outcome: inactive

**Q.** With `CCCCCNC(=O)C1C(=O)Nc2ccccc2C(=O)N1C(C)(C)C` (centres undefined) as the compound, how does the GFP+ MAC1+ double positive read?
**A.** 0.8%

**Q.** And the outcome?
**A.** inactive

**Q.** Which results are given for `O=C(NCc1ccccc1)C(c1ccc(F)cc1)N1CCN(C(=O)C2CCCO2)CC1` (centres undefined)?
**A.** GFP+ MAC1+ double positive: 0.2%; outcome: inactive

**Q.** What does the source list for `COC(=O)[C@@]1(Sc2ccc(C)cc2)CC(=O)N(c2cccc(SC)c2)[C@@H]1c1ccccc1`?
**A.** GFP+ MAC1+ double positive: 0.4%; outcome: inactive

**Q.** What does the source list for `COc1cc(/C=N/O)cc(Br)c1OCc1cccc(Cl)c1`?
**A.** GFP+ MAC1+ double positive: 0.1%; outcome: inactive

**Q.** For `CN(CC(=O)Nc1cccc(F)c1)C(=O)CC1CCCC1`, which GFP+ MAC1+ double positive is on record?
**A.** 0.8%

**Q.** What about the outcome of the same compound?
**A.** inactive

**Q.** For `COc1ccc(C(c2nnnn2C2CCCC2)N2CCN(C/C=C/c3ccccc3)CC2)cc1` (centres undefined), which GFP+ MAC1+ double positive is on record?
**A.** 0.9%

**Q.** What about the outcome of the same compound?
**A.** inactive

**Q.** With `CNc1nc(=O)n(C2CCCO2)cc1C` (centres undefined) as the compound, how does the GFP+ MAC1+ double positive read?
**A.** 23.7%

**Q.** And the normalized GFP-positive differentiation?
**A.** 172% (active)

**Q.** Which GFP+ MAC1+ double positive does the source give for `CCCCC[C@H](C)N1C[C@@H](COCc2ccccc2)Oc2cc(N3CC[C@@H](N(C)C)C3)ccc2S1(=O)=O` here?
**A.** 1.2%

**Q.** What about the outcome of the same compound?
**A.** inactive

**Q.** Which results are given for `CC1(C(=O)NCc2ccccc2)CSCC(=O)N1CCCN1CCOCC1` (centres undefined)?
**A.** GFP+ MAC1+ double positive: 4%; outcome: inactive

**Q.** Which GFP+ MAC1+ double positive does the source give for `CN(C)c1ccc(C=C2C(=O)OC3(CCCC3)OC2=O)cc1` here?
**A.** 0.1%

**Q.** And the outcome?
**A.** inactive

**Q.** For `Cn1c(C(=O)NCCCN2CCN(c3cccc(Cl)c3)CC2)cc2c(=O)n(C)c3ccccc3c21`, which GFP+ MAC1+ double positive is on record?
**A.** 11.3%

**Q.** What about the normalized GFP-positive differentiation of the same compound?
**A.** 36.1% (active)

**Q.** Which GFP+ MAC1+ double positive does the source give for `COc1ccc(-c2cc3c(c4c2ccn4C)C2CCC3C2)cn1` (centres undefined) here?
**A.** 1.4%

**Q.** And the outcome?
**A.** inactive

— PubChem BioAssay AID624256 (NMMLSC, 2012)
